Most compounds without a hit are left out; they make up all but 4.6% or so of the library.
D1 antag: human D1 dopamine receptor antagonism | P21728 | HEK293 TREx D1 cells, calcium flux, dopamine EC80; hits give low values | activity change, negative = inhibition, % at 10 µM | hit rate 3.2% among 360,000; in the data active means activity change below about -30%
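Calcium flux readout: force-coupled, inducible Hek293 Trex D1 line, cells induced overnight at 30 C with tetracycline, dye-loaded 30–90 min at RT. Antagonism scored against EC80 dopamine challenge given 180 s after compound.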
D1 agonist: human D1 receptor agonism; HEK293 T-REx D1 cells, calcium flux, agonist mode; P21728; activation, % at 2 µM; hit rate 1% among 360,000
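Tetracycline-induced HEK293 TREx D1 cells, force-coupled to calcium signalling, were dye-loaded with a no-wash calcium kit. Compound was pin-added after a 10 s baseline. Fluorescence was read kinetically at 1 cycle/s for 180 s, with calcium rises flagged as agonism.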
TRHR agonist: activates the human TRH receptor | activation, % at 2 µM | TRHR cells, calcium flux fluo-8, FDSS agonist mode | hit rate 0.18% among 360,000
Target sequence (P34981 whole entry, looked up): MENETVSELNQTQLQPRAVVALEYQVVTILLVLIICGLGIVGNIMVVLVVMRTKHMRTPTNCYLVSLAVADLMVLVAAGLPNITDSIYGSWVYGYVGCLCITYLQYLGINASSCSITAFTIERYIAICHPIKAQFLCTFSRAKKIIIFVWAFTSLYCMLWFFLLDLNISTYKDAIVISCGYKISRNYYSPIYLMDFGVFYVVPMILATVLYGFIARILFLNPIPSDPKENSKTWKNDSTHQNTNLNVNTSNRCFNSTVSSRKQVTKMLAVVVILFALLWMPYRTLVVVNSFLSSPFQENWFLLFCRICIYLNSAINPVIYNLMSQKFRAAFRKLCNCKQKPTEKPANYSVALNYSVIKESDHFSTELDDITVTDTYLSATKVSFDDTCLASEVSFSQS
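In this calcium-flux screen, cells bearing human TRHR are dye-loaded with fluo-8, baselined for 10 cycles, then exposed to library compounds; positive kinetic calcium responses during the agonist phase mark hits, with TRH as control.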
TRHR enhancer: TRH receptor (human) allosteric enhancement. P34981. TRHR cells, fluo-8 calcium fluorescence, EC20 TRH enhancement. enhancement, % at 2 µM. hit rate 0.66% among 360,000; in the data active means enhancement above about 30%
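TRHR-expressing cells loaded with fluo-8 calcium dye were read kinetically (ex 480/em 530) during compound addition, then stimulated with an EC20 of TRH (10 nM final). Enhancement of the Gq-mediated intracellular calcium response was scored.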
D1 potentiator: enhances dopamine response at the human D1 receptor | HEK293 TREx D1 cells, calcium flux, dopamine EC20 potentiation | potentiation, % at 10 µM | hit rate 0.036% among 360,000 | AID 504651; in the data active means potentiation above about 30%
Large screens that a line does not name were inactive; ! = a repeat was not active. Unless noted, no stated cut-off is given here; in the data, active means activation above about 30%; inactive means the rest.

c1ccc(-c2csc3ncnc(N4CCc5ccccc5C4)c23)cc1	none
O=c1c2ccccc2[nH]c(=S)n1CCN1CCCCC1	none
COC(=O)c1ccc2[nH]c(CO)c(-c3ccccc3)c2c1	none
CN(C(=O)c1nn(C)c2c1COc1ccccc1-2)c1cccc(C(F)(F)F)c1	none
Cc1cc(O)ccc1N=Cc1c(C(F)(F)F)[nH][nH]c1=O	none
CCCn1nc2cc(C(=O)NCC34CC5CC(CC(C5)C3)C4)ccc2c1OCC	none
Cc1nc2ccn(Cc3ccco3)c(=O)c2cc1C(=O)N1CCN(c2ccccc2)CC1	none
CCOc1ccc(NC(=O)Cc2ccccc2)c([N+](=O)[O-])c1	none
Cc1ccc(C(=O)O/N=C/c2ccc3c(c2)OCO3)cc1	D1 antag -67
COc1cccc2cc(-c3nc4ccccc4[nH]3)c(=O)oc12	none
Cc1nc(NCc2ccccc2)c2cc[nH]c2n1	D1 antag -34
CCC1CCCCN1C(=O)CCn1ccnc1 (stereo unspecified)	TRHR enhancer 32
CCN(CC)c1nc2c(S(=O)(=O)c3cccc(Cl)c3)nnn2c2ccsc12	D1 antag -40
O=Cc1c(Nc2cccc(C(F)(F)F)c2)nc2ccccn2c1=O	none
CS(=O)(=O)c1ccc2nc(NC(=O)c3ccc(=O)[nH]c3)sc2c1	none
CCOc1ccc(C2CC(c3c(O)c4ccccc4oc3=O)=NN2c2ccccc2)cc1OC (stereo unspecified)	D1 agonist 36
O=C(NCCO)c1cccc(Nc2nc(-c3ccccc3)c3cc(Cl)ccc3n2)c1	TRHR enhancer 31
CN1CCN(C(=O)c2ccc3c(c2)N(Cc2ccc(F)cc2)C(=O)c2ccccc2S3=O)CC1 (stereo unspecified)	none
CCCn1c(=N)n(CC(=O)C(C)(C)C)c2ccccc21	TRHR enhancer 30.8
CCN(CC)c1ccc2cc(-c3nc4ccccc4n3C)c(=O)oc2c1	D1 agonist 278, TRHR agonist 144, TRHR enhancer 31
COCCN(C)C(=O)CC1C(=O)NCCN1CC(c1ccccc1)c1ccccc1 (stereo unspecified)	none
CCCCn1c(=N)n(CC(=O)c2ccc(Br)s2)c2ccccc21	D1 agonist 44.2
O=C(Cc1ccccc1)Nc1sc2c(c1C(=O)Nc1cccc(Cl)c1)CCCCC2	none
COc1ccc(C(=O)NNC(=O)C2CCCO2)cc1 (stereo unspecified)	D1 antag -31
O=C(NCCN1CCN(c2ccccc2)CC1)Nc1cccc(Br)c1	D1 antag -44.6!, D1 agonist 49.5
CCOc1ccc(OCc2cccc(C(=O)Nc3ccc(CN4CCCCC4)cc3)c2)cc1	D1 antag -30, D1 agonist 38
N#Cc1cc2c(nc1SCc1ccccc1)CCCCC2	none
Cn1c(=O)oc2cc(S(=O)(=O)N3CCC(C(=O)N4CCc5ccccc5C4)CC3)ccc21	none
COc1cc2c(cc1OC)CN(C(=O)c1ccco1)CC2	none
CN(Cc1ccccc1)c1nc2c(S(=O)(=O)c3cccc(Cl)c3)nnn2c2ccsc12	D1 antag -32
COc1ccc(OC)c(C(c2nnnn2Cc2ccccc2)N2CCC(C(N)=O)CC2)c1 (stereo unspecified)	D1 antag -45
O=C(Nc1cccnc1)C1COc2ccccc2O1 (stereo unspecified)	none
Oc1[nH]c2ccccc2c1N=Nc1ccccc1	none
O=C(Nc1ccc(NC(=O)c2ccccc2F)cc1)c1cccs1	none
c1ccc(Nc2nc3ccccc3n3nnnc23)cc1	D1 antag -68.8
COc1ccc(NC(=O)c2ccc3c(SCC(=O)O)c4c(nc3c2)CCC4)c(OC)c1	D1 antag -35
Cn1c(CN2CCN(C(=O)c3ccccc3Cl)CC2)nc2cc([N+](=O)[O-])ccc21	D1 antag -77
COC(=O)N1C(=O)[C@@](c2ccccc2)(C2CCCCC2)N1C(=O)OC	none
O=[N+]([O-])c1ccc(N2CCN(Cc3ccc([N+](=O)[O-])o3)CC2)cc1	D1 antag -33
CC1OC(Nc2ccc(N=Nc3ccccc3)cc2)C(O)C(O)C1O (stereo unspecified)	D1 agonist 31
Cc1ccc2[nH]c3c(NCCN4CCOCC4)ncnc3c2c1	none

From PubChem
